The target in test [1] is Cellular tumor antigen p53 (Homo sapiens) (UniProt P04637). Nature of the test: Primary qHTS for small molecule compounds that upregulate eGFP-tagged delta133p53alpha (in N-terminal) cells. (AID 2060322).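 For activation: cells pre-induced with doxycycline then dosed without doxycycline; 0% = DMSO vehicle and 100% = reference activator.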 Note: nearly all actives have a fitted effect of over 75% in size. Note: potency is the fitted concentration of half-maximal effect. Conditions: NCI-H358 eGFP-delta133p53alpha fluorescence, 24 h; activation: active compounds read high. In short, it runs like this: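 NCI-H358 cells pre-induced 24 h with 10 ng/ml doxycycline for eGFP-delta133p53alpha, plated dox-free and exposed 24 h at 37C to titrated compounds. Fixed, Hoechst-stained; gated GFP peak intensity by laser scanning cytometry, normalized to DMSO (0%) and 57.5 uM 5-azacytidine (100%).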
Sequence of Cellular tumor antigen p53 (Homo sapiens) (P04637 whole entry, looked up): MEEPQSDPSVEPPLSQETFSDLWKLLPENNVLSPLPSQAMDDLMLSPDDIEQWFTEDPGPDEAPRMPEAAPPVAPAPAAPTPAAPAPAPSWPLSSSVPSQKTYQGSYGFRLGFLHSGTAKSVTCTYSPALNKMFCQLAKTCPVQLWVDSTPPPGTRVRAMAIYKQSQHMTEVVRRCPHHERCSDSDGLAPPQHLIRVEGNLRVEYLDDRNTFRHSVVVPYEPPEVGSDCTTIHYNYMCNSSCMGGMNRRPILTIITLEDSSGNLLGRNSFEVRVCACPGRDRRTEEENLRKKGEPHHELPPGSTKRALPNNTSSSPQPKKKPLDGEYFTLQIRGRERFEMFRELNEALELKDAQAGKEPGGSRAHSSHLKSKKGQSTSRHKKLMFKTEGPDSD

Test [2] addresses Aldehyde dehydrogenase, mitochondrial (Homo sapiens) (UniProt P05091). Nature of the test: qHTS for Inhibitors of the Aldehyde Dehydrogenase Family (ALDH2) Primary screen (AID 2061308).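 Note: plate controls were vehicle for no effect and reference inhibitor for full effect; nearly all actives have a fitted effect of over 55% in size.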 To be noted: ALDH2 enzyme inhibition qHTS, 1536-well; series mostly up to 56 µM. (In general: Quantitative high-throughput screening tests each substance at several concentrations.)
The target in test [3] is Retinaldehyde dehydrogenase 3 (Homo sapiens) (UniProt P47895). Description: qHTS for Inhibitors of the Aldehyde Dehydrogenase Family (ALDH1A3) Primary screen (AID 2061315).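 Note: plate controls were DMSO vehicle for no effect and reference inhibitor for full effect.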 Conditions: ALDH inhibition qHTS; series mostly up to 56 µM.
Test [4] is described as follows: BET inhibitor-based combinations targeting novel dependencies in MECOM-rearranged (r) AML: SET-2 cell line (AID 2202231).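 For viability: plate controls were DMSO treated cells for no effect and wells without cells for full effect.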 Note: nearly all actives have a fitted effect of over 35% in size. Note: potency is the fitted concentration of half-maximal effect. To be noted: SET-2 AML cells viability, CellTiter-Glo luminescence, 48 h; viability: active compounds read low, concentration not given here. Summed up:
(§1)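 500 cells/well; 11-pt dose curve; 48 h, standard incubator; CellTiter-Glo luminescence after 15 min RT; DMSO/empty-well normalization; AUC plus Z-AUC (mean-centered within each line).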
A general note: ATP-based viability assays read luminescence as a measure of living cells.

The nature of test [5]: BET inhibitor-based combinations targeting novel dependencies in MECOM-rearranged (r) AML: MV-4-11 cell line (AID 2202233).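 For viability, % of control: plate controls were DMSO for no effect and blank wells for full effect.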 Note: nearly all actives have a fitted effect of over 45% in size. Note: potency is the fitted concentration of half-maximal effect. Conditions: MV-4-11 AML viability, CellTiter-Glo luminescence, 48 h; series mostly up to 46 µM. Summed up:
(§2)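 Cells were plated at 500 per well and exposed to each drug across an 11-point dose range for 48 hr at standard incubator conditions. Viability was read by CellTiter-Glo luminescence, and activity was expressed as AUC and per-cell-line Z-transformed AUC.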

A short description of test [6]: BET inhibitor-based combinations targeting novel dependencies in MECOM-rearranged (r) AML: HNT-34 cell line (AID 2202234).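 For viability (% of control): plate controls were vehicle wells for no effect and cell-free wells for full effect.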 Note: nearly all actives have a fitted effect of over 35% in size. Note: potency is the fitted concentration of half-maximal effect. Conditions: HNT-34 AML viability, CellTiter-Glo luminescence, 48 h; series mostly up to 46 µM. In short, it runs like this: as §2
A short description of test [7]: BET inhibitor-based combinations targeting novel dependencies in MECOM-rearranged (r) AML: UCSD-AML1 cell line (AID 2202235).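 For viability (% of control): plate controls were DMSO vehicle wells for no effect and blank wells for full effect.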 Note: nearly all actives have a fitted effect of over 40% in size. Note: potency is the fitted concentration of half-maximal effect. Conditions: UCSD-AML1 AML cells viability, CellTiter-Glo, 48 h; series mostly up to 46 µM. Summed up:
as §2

The nature of test [8]: BET inhibitor-based combinations targeting novel dependencies in MECOM-rearranged (r) AML: AML-191 cell line (AID 2202236; note: nearly all actives have a fitted effect of over 35% in size; note: potency is the fitted concentration of half-maximal effect;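 for viability (% of control): plate controls were vehicle wells for no effect and wells without cells for full effect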). Conditions: AML-191 viability, CellTiter-Glo luminescence, 48 h; series mostly up to 46 µM. In short, it runs like this:
as §1

The nature of test [9]: BET inhibitor-based combinations targeting novel dependencies in MECOM-rearranged (r) AML: AML-194 cell line (AID 2202237; note: nearly all actives have a fitted effect of over 40% in size; note: potency is the fitted concentration of half-maximal effect;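 for viability (% of control): plate controls were vehicle wells for no effect and wells without cells for full effect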). Conditions: AML-194 (MECOM-r AML) viability, CellTiter-Glo, 48 h; series mostly up to 46 µM. In short, it runs like this: as §1
Test [10] is described as follows: BET inhibitor-based combinations targeting novel dependencies in MECOM-rearranged (r) AML: OCI-AML3 cell line (AID 2202232).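 For viability (% of control): plate controls were DMSO vehicle wells for no effect and wells without cells for full effect.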 Note: nearly all actives have a fitted effect of over 35% in size. Note: potency is the fitted concentration of half-maximal effect. Conditions: CellTiter-Glo luminescence, 48 h; Potency: OCI-AML3 viability; series mostly up to 46 µM. Summed up:
as §1

Values joined by “and” are separate entries in the source; they are usually repeats but may differ in a detail not shown here. Equal entries are not always repeated. Results filed as inconclusive are left out. Values without a mark were called inactive. Active and inactive are the calls of the source. Calls come from the whole dose curve; as a rule, active = well fitted curve in the direction sought with a large enough effect; inconclusive = small, poorly fitted or top-dose-only effect, or another doubt; inactive = no such curve, though single readings can be large; an effect the other way counts as inactive or inconclusive.

One may read the viability as a read-out of living cells in per cent, often relative to untreated cells. On to `Cn1cnc(-c2cc3nccc(Oc4ccc(NC(=S)NC(=O)Cc5ccccc5)cc4F)c3s2)c1`, for which the activation in test [1] was -7.76% and 19.6%. Besides, the Potency result in test [2] and in [3] was “inactive” throughout. For the same compound, in [4], the viability is 78.9%. Also, the figures for the Potency in test [5] and in [6] were 0.105 µM (active) and 3.72 µM (active), respectively.
As for `CN1CCN(c2ccc(-c3cccc(CN4CCOCC4)c3)cc2NC(=O)c2c[nH]c(=O)cc2C(F)(F)F)CC1`, in [1], the activation is -14.5%. The Potency entry in [2], in [3], in test [6], in test [7] and in test [8] was “inactive” each time. Moreover, in [4], the viability was 120%. For the same compound, the Potency in [5] is 12.9 µM (active).
On to `Cc1cc2c(cc1C1(c3ccc(C(=O)O)cn3)CC1)C(C)(C)CCC2(C)C`, for which, in [1], the activation is -11.7% and 0.333%. For the same compound, the Potency result in test [2], in test [3], in test [6], in test [7] and in [9] was “inactive” each time. The viability in test [4] is 114%. Besides, the Potency in test [5] was 0.0209 µM (active).
For the compound `CC1(C)CCC(CN2CCN(c3ccc(C(=O)NS(=O)(=O)c4ccc(NCC5CCOCC5)c([N+](=O)[O-])c4)c(Oc4cnc5[nH]ccc5c4)c3)CC2)=C(c2ccc(Cl)cc2)C1`, the activation in [1] was -10.9%. Further, the Potency entry in test [2] and in test [3] was “inactive” each time. For the same compound, in test [4], the viability was 114%. The results for the Potency in [10] and in [9] were 3.72 µM (active) and 4.68 µM (active), respectively.
For the compound `Cc1c(NC(=O)c2ccc(C(C)(C)C)cc2)cccc1-c1cn(C)c(=O)c(Nc2ccc(C(=O)N3CCOCC3)cc2)n1`, the activation in test [1] is 63.1% and -9.82%. The Potency entry in test [2], in [3], in test [10], in test [7] and in test [9] was “inactive” throughout. For the same compound, the Potency in test [4] is 16.6 µM (active).
`CCCCOC(=O)NS(=O)(=O)c1sc(CC(C)C)cc1-c1ccc(Cn2ccnc2)cc1`: the activation in test [1] is 6.25%. For the same compound, the Potency entry in test [2], in test [3], in test [10], in test [7] and in [9] was “inactive” throughout. In [4], the viability was 80.2%.
As to `COc1ccc(-c2cnc3c(-c4cccc5ncccc45)cnn3c2)cc1`, in test [1], the activation was 16.1%. Also, the Potency entry in test [2], in test [3], in [6], in test [7], in test [8] and in test [9] was “inactive” throughout. In addition, the viability in test [4] is 119%. Moreover, the Potency in [5] is 7.42 µM (active).
Take `CCC(=O)N[C@H]1CC[C@H](C(=O)N(C)c2ccc(-c3nc4ccccc4o3)cc2)C1`: in [1], the activation is 18%. The Potency entry in test [2], in test [3] and in [7] was “inactive” in each case. For the same compound, the viability in test [4] was 98.9%. Further, the Potency in [10] is 18.6 µM (active); in test [8] it was 20.9 µM (active).
For `Cc1cc(Nc2cc(CN3CCOCC3)c3nc(C)c(Cc4ccc(Cl)cc4F)n3n2)n[nH]1`, the Potency in test [1] was 27.3 µM (active); in test [4] it was 2.63 µM (active); in test [5], 0.235 µM (active); in [6], 2.35 µM (active); in test [7], 2.35 µM (active); in [8] it was 0.742 µM (active). The Potency in [9] is 1.48 µM (active). In addition, the Potency result in test [2] and in test [3] was “inactive” each time.
On to `CC(C)NC(=O)N1CC[C@H](N=C2Nc3cc(F)ccc3N(CC(F)F)c3ccc(Cl)cc32)C1`, for which the activation in test [1] was 4.33%. For the same compound, the Potency entry in test [2] and in test [3] was “inactive” throughout. Also, the viability in [4] was 109%. Further, the viability, % of control in [5] is 94.7% [at 8.46 µM]. The viability (% of control) in [6] is 99.5% [at 8.46 µM]; in test [7] it was 104% [at 8.46 µM]; in test [8], 98.9% [at 8.46 µM]; in test [9] it was 93.8% [at 8.46 µM].
For `COc1cc(OC)c(/C=C/S(=O)(=O)Cc2ccc(OC)c(NCC(=O)O)c2)c(OC)c1`, the activation in [1] is 17.9%. The Potency entry in test [2] and in test [3] was “inactive” each time. Moreover, the Potency in test [4] was 0.296 µM (active); in test [10], 0.209 µM (active); in [6], 0.166 µM (active); in [8], 0.235 µM (active); in test [9] it was 0.263 µM (active).
`Cc1cccc(CC(=O)N2CCc3c2ccc(-c2cn(C)c4ncnc(N)c24)c3F)n1`: the activation in test [1] is 0.893%. The Potency entry in test [2] and in test [3] was “inactive” in each case. The Potency is 5.9 µM (active) in [4], 5.9 µM (active) in test [5] and 4.17 µM (active) in test [6].
Turning to `COc1ccccc1[C@H](c1cccc2ccccc12)[C@@](C)(C#N)C(=O)N1CCC(c2cccc(C(F)(F)F)c2)CC1`, the activation in [1] is 0.109%. In addition, the Potency result in test [2], in test [3], in test [7] and in test [8] was “inactive” throughout. In addition, in test [4], the viability was 110%. Further, the values for the Potency in test [5] and in [6] were 5.25 µM (active) and 13.2 µM (active), respectively.
For `COc1cc2nccc(Oc3ccc(NC(=O)NC4CC4)c(Cl)c3)c2cc1C(N)=O`, the Potency is 26.9 µM (active) in [1]; 18.6 µM (active) in test [4]; 2.09 µM (active) in [5]; 9.34 µM (active) in [6]; 20.9 µM (active) in [8]. The Potency result in test [2], in test [3] and in [9] was “inactive” in each case.
Consider `Clc1ccc(Nc2nnc(Cc3ccncc3)c3ccccc23)cc1`, for which, in test [1], the activation is -10.3% and 9.21% and -17%. For the same compound, the Potency entry in [2], in test [3], in [6], in test [8] and in [9] was “inactive” throughout. In test [4], the viability is 91.3%.
`Cc1c(Cn2c(C)nc3c(C(=O)O)cc(N4CCOCC4)cc32)cccc1C(F)(F)F`: the activation in [1] is -0.853% and -13.4%. Moreover, the Potency entry in [2], in test [3] and in test [9] was “inactive” throughout. Further, the viability in test [4] was 98.9%. Also, the Potency was 4.68 µM (active) in test [5], 5.9 µM (active) in [6] and 4.68 µM (active) in test [8].
For the compound `COc1cccc(OCCCN)c1-c1cc(Nc2cnc(C#N)cn2)n[nH]1`, the Potency was 26.9 µM (active) in test [1], 0.059 µM (active) in test [4], 0.0093 µM (active) in test [7] and 0.0235 µM (active) in test [8]. Further, the Potency result in test [2] and in [3] was “inactive” each time.

(Values after PubChem BioAssay (NCATS).)
